Drawing on PubChem BioAssay AID1850 (Southern Research Specialized Biocontainment Screening …, 2009), this text covers inhibition for 96 compounds.

About 1,000 (0.32%) of roughly 310,000 compounds were called active. Only a sample is shown. Results with a measured potency or affinity are listed apart. Values without a mark were called inactive. The rule behind the calls is not given here.

The assay in a line: PhoP regulon inhibitors, Salmonella typhi PhoP promoter GFP reporter, confirmatory (AID 1850).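 Note: 0% = induced wells with vehicle and 100% = uninduced wells.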 The following applies: fluorescence, 4 h, at 50 µM, active compounds read high.
`COc1ccc(CCC(=O)NCCS(=O)(=O)N2CCN(c3ccc(F)cc3)CC2)cc1`: the inhibition is 3.06%.
Next, `O=C(c1ccccc1)N1N=C(C(F)(F)F)CC1(O)c1ccc(F)cc1` (stereo unspecified): -5.13%.
For `CCOC(=O)c1ccc(S(=O)(=O)N2CCN(C(=O)CSc3nc4ccccc4o3)CC2)cc1` the value was 1.15%; for `CC(=O)c1c(C(C)=O)c(C)n(NC(=O)c2ccc(Cl)cc2)c1C`, 2.98%; for `CN(C)C1=NCC(CSC(=N)N)S1` (stereo unspecified), -1.53%.
Next, `CCOc1ccc(N2CC(C(=O)Nc3ccc4c(c3)OCO4)CC2=O)cc1` (stereo unspecified): 2.26%; `Cc1ccc(C(=O)Nc2nnc(S(=O)(=O)N3CCC(C)CC3)s2)cc1`: 4.17%; `O=C(COC(=O)c1ccc(Cl)c(S(=O)(=O)N2CCCC2)c1)NC1CCCCC1`: 5.96%.
In the case of `Cc1c2ccccc2nc2ccccc12`, the inhibition was -14.3%.
Next, `CCOc1ccc(Nc2cc(C)c3ccccc3n2)cc1`: 10.8%; `COc1c2ccccc2c(OC)c2ccccc12`: -8.01%; `CCOc1ccc(Nc2nc3ccccc3c(=O)s2)cc1`: 10.5%.
For `CCOC(=O)C(Cc1ccccc1)NC(=O)CNC(=O)CNC(=O)OCc1ccccc1` (stereo unspecified) the value was 4.1%; for `CC1CCCCN1C(=O)COC(=O)c1cc([N+](=O)[O-])ccc1N` (stereo unspecified), 0.19%.
Next, `COCCN(C(=O)COC(=O)CC1CCCCC1)c1c(N)n(Cc2ccccc2)c(=O)[nH]c1=O`: -6.56%; `COc1ccc(/C=C(\NC(=O)c2ccco2)C(=O)NCCc2nc3ccccc3[nH]2)cc1`: 4.61%.
`Cc1cc(N(CCCl)CCCl)ccc1/C=N/N=C(\N)c1cnccn1`: the inhibition was 1.24%.
With `CC(C)(C)c1ccc(C(=O)NCC(=O)OCC(=O)Nc2nc(-c3ccc(F)cc3)cs2)cc1`, the inhibition was 6.97%.
`Cc1ccc(C)c2[nH]c(=O)c(CN(CC3CCCO3)S(=O)(=O)c3ccc4c(c3)OCCO4)cc12` (stereo unspecified): the inhibition is -7.59%.
For the compound `CCN(CC)CCN1C(=O)c2cccc3cc(N)cc(c23)C1=O`, the inhibition is 6.76%.
Next, `NC(=O)CN1CCN(CCN2C(=O)c3cccc4cccc(c34)C2=O)CC1`: 10.1%.
For `CC(C)(C)c1ccc(OCCCN2CCCC2)cc1` the value was -5.11%; for `Cc1ccc(OCCCCCCN2CCNCC2)cc1`, 11.8%; for `CC1CCN(CCCCOc2ccc(C(C)(C)C)cc2)CC1`, -0.73%.
For `COCCCNCCCOc1ccc(C(C)(C)c2ccccc2)cc1` the value was 0.01%; for `COCCNCCCOc1ccc(C(C)(C)c2ccccc2)cc1`, 3.55%.
For the compound `CC(C)(c1ccccc1)c1ccc(OCCN2CCOCC2)cc1`, the inhibition was -18%.
For `Cn1c(SCC(=O)Nc2ccc3c(c2)OCCO3)nnc1-c1ccccn1` the value was -2.36%; for `COCCNc1c([N+](=O)[O-])c(=O)n(-c2ccccc2)c2ccccc12`, -1%; for `Cn1c(N)c(N2CCN(c3ccccc3)CC2)c(=O)[nH]c1=O`, -2.5%.
For `O=C(COC(=O)CCC(=O)c1ccc(F)cc1)NCc1ccco1` the value was 11.3%; for `COC(=O)c1sc2ccccc2c1NC(=O)c1ccc(S(=O)(=O)N2CCCCC2)cc1`, 10.9%; for `CN(CCOc1ccc(Cl)cc1)C(=O)C1CCN(C(=O)c2ccc(Cl)cc2)CC1`, -3.38%.
In the case of `CC(=O)NC(c1ccccc1)c1cc([N+](=O)[O-])c2cccnc2c1O` (stereo unspecified), the inhibition is 0.16%.
Next, `CCCC(=O)NC(c1ccco1)c1cc(Cl)c2cccnc2c1O` (stereo unspecified): -13.5%; `CCCC(=O)NC(c1cccs1)c1cc([N+](=O)[O-])c2cccnc2c1O` (stereo unspecified): -5.59%.
With `CC(C)C(=O)NC(c1cccs1)c1cc([N+](=O)[O-])c2cccnc2c1O` (stereo unspecified), the inhibition was -8.78%.
Next, `COc1ccc(S(=O)(=O)N2CCOCC2)cc1N=Nc1sc(N)nc1-c1ccccc1`: 0.93%; `CCCCCCCCOC(=O)C[N+](C)(C)C/C=C(/C)Cl`: -1.52%; `CCCCCOC(=O)CC(C(=O)OCCCCC)N1CCCCC1` (stereo unspecified): 1.36%.
For `CCCCOC(=O)C1CCCC(C(=O)OCCCC)N1` (stereo unspecified) the value was 2.58%.
For `CCCCCCCCCCOC(=O)C[N+](C)(C)C/C=C(/C)Cl` the value was -3.67%; for `CC12CN3CCN(CC(C3)/C1=N/NC(=O)Nc1ccccc1)C2`, 3.04%; for `CCOc1ccc(NC(=O)CN(C)C(=O)c2cn3ccccc3n2)cc1OCC`, -2.5%.
For the compound `O=C(c1ccc(F)cc1)C1CCN(C(=S)Nc2ccc(F)cc2)CC1`, the inhibition was 1.13%.
For `C/C(=N\NC(=O)c1nnn(-c2nonc2N)c1-c1ccc2c(c1)OCO2)c1ccccc1` the value was -37.7%; for `CC1CN(CCOc2ccc(Cl)cc2Cl)CC(C)O1` (stereo unspecified), 10.8%.
Next, `CC1CC(C)CN(CCOc2cccc(Cl)c2Cl)C1` (stereo unspecified): -0.58%; `CC1CC(C)CN(S(=O)(=O)N2CCCC(C(=O)NCCc3ccccc3)C2)C1` (stereo unspecified): 6.06%; `NS(=O)(=O)c1ccc(CCNC(=O)c2cc([N+](=O)[O-])ccc2N2CCCCC2)cc1`: 7.9%.
For `O=C(CCc1ccc(S(=O)(=O)N2CCOCC2)cc1)N1CCN(Cc2ccc3c(c2)OCO3)CC1` the value was -0.09%.
For the compound `CCN1CCN(CCNC(=O)c2ccc(/C=C3/Sc4ccccc4N(Cc4cccc(Cl)c4)C3=O)cc2)CC1`, the inhibition was 47.7%.
On to `CCN1CCN(CCNC(=O)c2ccc3c(c2)N(Cc2ccc(F)cc2)C(=O)c2ccccc2S3=O)CC1` (stereo unspecified), for which the inhibition was -3.27%.
Next, `Cc1ccc(C(=O)Nc2cccc(C(=O)NC3CCCCC3)c2)cc1`: 7.56%.
Consider `CCOC(=O)c1c(C)c(-c2ccccc2)n(CC(=O)N2CCN(C)CC2)c1C`, for which the inhibition was -2.34%.
For `O=C1Nc2ccccc2Nc2ccc([N+](=O)[O-])cc21` the value was -12.2%; for `O=C1Nc2ccccc2C1=Nc1cccc([N+](=O)[O-])c1`, 6.17%; for `COc1ccccc1OCc1ccc(C(=O)NCc2ccco2)o1`, -2.77%.
Next, `COc1ccc2cc(C(=O)N/N=C/c3sc4ccccc4c3O)ccc2c1`: -4.14%; `O=C(N/N=C/c1sc2ccccc2c1O)c1ccccc1`: -3.49%; `O=C(N/N=C/c1ccccc1O)c1cccc2ccccc12`: 3.31%.
For `COc1ccc(C(=O)N/N=C/c2c[nH]c3ccccc23)cc1` the value was 4.58%; for `Cc1ccc(CN2CCCN(Cc3ccc(F)cc3Cl)S2(=O)=O)cc1`, 0.28%; for `O=C(O)C1CC(O)CN1c1nc(Cl)ccc1[N+](=O)[O-]` (stereo unspecified), 4.36%.
`O=C1CC2(CCCC2)Oc2ccccc21`: the inhibition is 9.18%.
For `CC(C)Nc1cc(C(C)(C)C)nc2c(-c3ccccc3)cnn12` the value was 0.99%.
As for `CC(C)(C)c1cc(NCc2ccccn2)n2ncc(-c3ccc(Cl)cc3)c2n1`, the inhibition was -9.09%.
Next, `CC(C)(C)c1cc(NCCCn2ccnc2)n2ncc(-c3ccc(Cl)cc3)c2n1`: -8.35%; `CC(C)(C)c1cc(NCCCn2ccnc2)n2ncc(-c3ccccc3)c2n1`: 12.3%.
For `COC(=O)[C@@H](NC(=O)N1CCC(Cc2ccccc2)CC1)C(C)C` the value was -13.1%; for `CC(C)C(C(=O)NCC1CCCO1)N(C(=O)CNS(=O)(=O)c1ccc(F)cc1)C1CCCCC1` (stereo unspecified), -5.01%.
Consider `Cc1cccc(C)c1NC1=NC(C)(C)N=C(N)N1`, for which the inhibition is -2.14%.
Next, `Cc1ccccc1NC1=NC(C)(C)N=C(N)N1`: 2.17%; `Cc1cccc(NC2=NC(C)(C)N=C(N)N2)c1`: -5.24%.
Next, `CC1(C)N=C(N)NC(Nc2ccccc2)=N1`: 3.29%; `CCCCC(=O)N/N=C/c1ccc(N2CCOCC2)c([N+](=O)[O-])c1`: 5.66%.
Consider `O=C(c1cc(Cl)cc(Cl)c1)N1CCN(c2cc(C(F)(F)F)nc3ccccc23)CC1`, for which the inhibition was 0.46%.
For `CN1N=C(C(C)(C)C)CC1=O` the value was -12.7%; for `OCCC1CN(Cc2nc3ccccc3[nH]2)CCN1C1CCCC1` (stereo unspecified), 3.25%.
For `COc1cc(C(=O)O/N=C2/C=C(C)C(=O)C=C2C)cc(OC)c1OC` the value was -6.02%.
On to `COc1cc(C(=O)ON=C2C=C(C)C(=O)C(C)=C2)cc(OC)c1OC`, for which the inhibition is -6.42%.
Next, `CCc1ccccc1N(CC(=O)N1CCCC1)S(C)(=O)=O`: 6.01%; `Cc1c2c(nc3ccccc13)CC(C)(C)CC2=O`: -15.3%.
For `CCNc1c2c(nc3ccccc13)CC(C)(C)CC2=O` the value was -3.19%; for `CCC(=NCc1cccnc1)c1c(O)n(-c2ccc(C)cc2)c(=O)[nH]c1=O`, -4.52%; for `O=C(COc1ccc2c3c(c(=O)oc2c1)CCC3)N[C@@H](CSCc1ccccc1)C(=O)O`, 11.7%.
For `N#C/C(=C\c1cc(O)c(O)c(O)c1)C(N)=O` the value was 5.26%.
For the compound `CCOC(=O)c1ccc(CNCc2ccc(C)cc2)cc1`, the inhibition is -2.32%.
Take `CCOC(=O)c1ccc(CNCc2ccccc2)cc1`: the inhibition was -2.61%.
For `Cc1noc(C)c1COc1ccc(C(=O)N2CCN(S(=O)(=O)c3ccc(Cl)cc3)CC2)cc1` the value was -8.91%; for `CSc1ccccc1NC(=O)CN(C)C(=O)CCc1c[nH]c2ccccc12`, 2.89%.
Next, `CC(C)(C)c1ccc(OCCON2C(=O)CCC2=O)c(Cl)c1`: 10.3%.
Next, `CNCCCOc1ccc(Cl)cc1C(C)(C)C`: 18.7%; `CCCCNC(=O)c1cccc(NC(=O)C(=O)c2ccccc2NC(C)=O)c1`: 0.04%.
With `COc1ccc(-c2csc(N=C(N)N)n2)cc1`, the inhibition was 4.34%.
Next, `Cc1ccc(-c2csc(N=C(N)N)n2)cc1`: 3.62%.
